Structures are written as SMILES.

Format in all cases: functional
The subject of test [1] is Plasmodium falciparum. The test is described as follows: GSK_TCMDC: Inhibition of Plasmodium falciparum 3D7 in whole red blood cells, using parasite LDH activity as an index of growth. Test compounds present at 2uM.
Test [2] has as its system Plasmodium falciparum. Put plainly: GSK_TCMDC: Inhibition of Plasmodium falciparum Dd2 in whole red blood cells, using parasite LDH activity as an index of growth. Test compounds present at 2uM.
The test system of test [3] is HepG2. Put plainly: GSK_TCMDC: Percent inhibition of human HepG2 cell line. Test compounds present at 10uM.

Regarding `Nc1nccc2ccc(-c3cccnc3)cc12`, the Inhibition stood at 97% in test [1], 95% in test [2] and 9% in test [3].

As for `Cc1cc(-c2cccc(CNC3CCN(C)CC3)c2)ccc1S(=O)(=O)NCCc1ccccn1.O=C(O)C(F)(F)F`, the Inhibition in test [1] stood at 97%; in test [2], 72%; in test [3], 22%.

As for `CN(C)C(CNC(=O)c1cc(-c2ccncc2)c(-c2ccc(Cl)c(O)c2)o1)c1ccccc1.O=C(O)C(F)(F)F` (centres undefined), the Inhibition in test [1] turned out to be 91%; in test [2], 28%; in test [3], 28%.

For `CCc1cccc(NC(=O)/C=C/c2ccc3c(c2)CN(C)CC3)c1`, the values for the Inhibition in test [1], in test [2] and in test [3] were 94%, 91% and 8%, respectively.

Consider `Cc1cc(N/N=C/c2ccccc2[N+](=O)[O-])c2cccc(C)c2n1`, for which the Inhibition in test [1] was 99%; in test [2], 100%; in test [3], 0%.

`O=C(c1cc(-c2cccs2)n[nH]1)N1CCN(S(=O)(=O)c2ccc(Br)cc2)CC1`: the Inhibition in test [1] is reported as 93%; in test [2], 95%; in test [3] it was 0%.

For `N#Cc1cccc(NC(=O)NC2CCN(CCCCCNC(=O)C3CC3c3ccc(Cl)c(Cl)c3)CC2)c1` (centres undefined), the Inhibition in test [1] was 100%; in test [2] it was 0%; in test [3] it was 36%.

As to `O=C(Nc1cccc(CN2CCCN(Cc3cccc(O)c3)CC2)c1)c1ccc(Cl)c(Cl)c1.O=C(O)C(F)(F)F`, the Inhibition stood at 100% in test [1], 79% in test [2] and 25% in test [3].

`CC(=O)Nc1ccc(OCCCCN(Cc2ccccc2C(F)(F)F)c2ccc(C#N)c(C(F)(F)F)c2)cc1`: the Inhibition is 80% in test [1], 47% in test [2] and 0% in test [3].

As to `CC(=O)N[C@H](C(=O)Nc1cccc(-c2ccc(-c3nc4cccc(C)c4[nH]3)s2)c1)C(C)C`, the Inhibition was 93% in test [1], 29% in test [2] and 33% in test [3].

In the case of `Cc1cc(N[C@@H](Cc2ccccc2)C(=O)NC2CCCC2)nc(NCCOc2ccccc2)n1.O=C(O)C(F)(F)F`, the Inhibition in test [1] was 98%; in test [2] it was 48%; in test [3] it was 40%.

As to `O=C(Nc1ccc(F)cc1)NC1CCN(c2ccnc3ccccc23)C1.O=C(O)C(F)(F)F` (centres undefined), the values for the Inhibition in test [1], in test [2] and in test [3] were 92%, 2% and 9%, respectively.

For the molecule `O=C(Cn1c(=O)oc2ccccc21)N1CCC(n2c(=O)n(CCCN3CCOCC3)c3ccccc32)CC1`, the Inhibition in test [1] was found to be 99%; in test [2], 100%; in test [3], 11%.

As to `CC1Cc2ccccc2N1CC(=O)Nc1cc(C(F)(F)F)ccc1-n1cncn1` (centres undefined), the Inhibition came to 97% in test [1], 97% in test [2] and 17% in test [3].

Consider `Cc1noc(NC(=O)c2sc3ccccc3c2O)c1C`, for which the Inhibition in test [1] came to 90%; in test [2] it was 50%; in test [3] it was 0%.

On to `CNC(=O)c1ccccc1Nc1cc(Nc2cc(OC)ccn2)ncc1Cl.O=CO`, for which the values for the Inhibition in test [1], in test [2] and in test [3] were 100%, 100% and 69%, respectively.

As to `CC(C)(C)C(=O)N1CCN(c2ccc([N+](=O)[O-])c(NC3CC3)c2)CC1`, the values for the Inhibition in test [1], in test [2] and in test [3] were 95%, 97% and 8%, respectively.

Take `N#Cc1ccc(N(CCNS(=O)(=O)c2cc(Br)c(Cl)s2)Cc2ccccc2C(F)(F)F)cc1C(F)(F)F`: the results for the Inhibition in test [1], in test [2] and in test [3] were 92%, 57% and 3%, respectively.

As to `CN1CCC(NCc2cccc(-c3ccc(S(=O)(=O)NCCc4ccccn4)c(F)c3)c2)CC1.O=C(O)C(F)(F)F`, the Inhibition in test [1] is 98%; in test [2] it was 26%; in test [3], 11%.

As for `COC(=O)Nc1ccc(-c2ccc(C(=O)NC3CCN(C[C@H](O)c4ccnc5ccc(OC)cc45)CC3)cc2)c(C)c1`, the Inhibition in test [1] stood at 100%; in test [2] it was 97%; in test [3], 32%.

As to `Cc1ccc2nc(C)cc(N/N=C/c3ccc([N+](=O)[O-])cc3)c2c1`, the figures for the Inhibition in test [1], in test [2] and in test [3] were 100%, 15% and 10%, respectively.

Consider `CCOC(=O)NC1=NC(C)(C)N(OCCCOc2cc(Cl)c(Cl)cc2Cl)C(NC(=O)OCC)=N1`, for which the Inhibition in test [1] was determined as 91%; in test [2], 97%; in test [3], 63%.

For `O=C(/C=C/c1ccc(Cl)cc1)NCCCCCN1CCC(c2c[nH]c3ccccc23)CC1`, the Inhibition is recorded as 99% in test [1], 15% in test [2] and 42% in test [3].

For the molecule `CCN(CC)CCCn1c(N)c(-c2nc3ccccc3[nH]2)c2nc(C#N)c(C#N)nc21`, the Inhibition in test [1] turned out to be 100%; in test [2], 99%; in test [3], 8%.

With `CN(C)c1ccc(-c2ccc(C(=O)NC3CCN(Cc4ccccc4F)CC3)s2)cc1.O=C(O)C(F)(F)F`, the Inhibition in test [1] came out at 88%; in test [2], 19%; in test [3], 30%.

As to `Cl.c1ccc2ncc(CNCCCCCCCCNCc3cnc4ccccc4c3)cc2c1`, the Inhibition in test [1] is listed as 88%; in test [2] it was 4%; in test [3] it was 8%.

For the molecule `COc1cc2c(cc1S(=O)(=O)c1ccc(COc3ccc(C(F)(F)F)cc3)cc1)CNCC2.Cl`, the Inhibition in test [1] was 100%; in test [2] it was 89%; in test [3], 32%.

For the molecule `N#Cc1ccc2[nH]cc(-c3cn4cc(SC5CCCC5)ccc4n3)c2c1`, the values for the Inhibition in test [1], in test [2] and in test [3] were 92%, 21% and 1%, respectively.
